Assay results from PubChem BioAssay (NCATS).
Where “and” joins values, the source holds several entries; their conditions need not be identical. Equal values may be shown once. Unmarked numbers belong to inactive results. Records with an inconclusive call do not appear. Where a call stands in place of a potency, no number is given. Calls of active or inactive are those of the source. Unless noted, the call rests on the fitted dose curve; in most records, active means well fitted curve in the direction sought with a large enough effect; inconclusive means small, poorly fitted or top-dose-only effect, or another doubt; inactive means no such curve, though single readings can be large; an effect the other way counts as inactive or inconclusive.

Assays:
[1] = qHTS assay for measurement of the activity of small molecule inhibitors on Zika virus induced Caspase-3 activity in human iPSC derived neural progenitor cells (hNPCs) (AID 1224857); further: nearly all actives have a fitted effect of over 65% in size
Outline: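 Cells were plated at 350 per well and grown 16 to 20 hours. Compound pretreatment lasted one hour, after which ZIKV (2 FFU/cell) was added for 6 hours. Percent inhibition was normalized between uninfected and infected controls.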

[2] = qHTS assay for measurement of the activity of small molecule inhibitors on Zika virus induced Caspase-3 activity in human astrocytoma cells (AID 1224859)
Outline: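 Percent inhibition of virus-induced caspase-3/7 signal is calculated against uninfected and ZIKV-infected control cells. Cells are SNB-19, infected at 2 FFU/cell for 6 h after 1 h compound exposure.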

[3] = P-glycoprotein substrates identified in KB-8-5-11 adenocarcinoma cell line, qHTS therapeutic library screen (AID 1346987); further: nearly all actives have a fitted effect of over 65% in size; further: potency means the concentration at half of the fitted maximal effect
Outline: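 Compounds are pinned in dose-response onto KB-8-5-11 cells (500 cells/well, colchicine-free medium) and left 72 h at 37 degree C. CellTiter-Glo luminescence then yields AC50 values.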

[4] = Natriuretic polypeptide receptor (hNpr1) antagonism - Pilot counterscreen GloSensor control cell line (AID 1347045; calls by dose curve; further: series mostly up to about 38 µM)
Outline: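 Control counterscreen: luciferase cGMP-biosensor HEK293 cells (no Npr1) received compound for 30 min at room temperature after GloSensor substrate loading. Luminescence was measured before and 20 min after soluble guanylyl cyclase activation by 50 uM nitroprusside.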

[5] = molecular target: Atrial natriuretic peptide receptor 1 (Homo sapiens) (UniProt P16066); assay: Natriuretic polypeptide receptor (hNpr1) antagonism - Pilot screen (AID 1347049; calls by dose curve;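 further: agonist-evoked cGMP luminescence read 20 min after hNppA addition; series mostly up to about 58 µM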)
Sequence of Atrial natriuretic peptide receptor 1 (Homo sapiens) (P16066 whole entry, looked up): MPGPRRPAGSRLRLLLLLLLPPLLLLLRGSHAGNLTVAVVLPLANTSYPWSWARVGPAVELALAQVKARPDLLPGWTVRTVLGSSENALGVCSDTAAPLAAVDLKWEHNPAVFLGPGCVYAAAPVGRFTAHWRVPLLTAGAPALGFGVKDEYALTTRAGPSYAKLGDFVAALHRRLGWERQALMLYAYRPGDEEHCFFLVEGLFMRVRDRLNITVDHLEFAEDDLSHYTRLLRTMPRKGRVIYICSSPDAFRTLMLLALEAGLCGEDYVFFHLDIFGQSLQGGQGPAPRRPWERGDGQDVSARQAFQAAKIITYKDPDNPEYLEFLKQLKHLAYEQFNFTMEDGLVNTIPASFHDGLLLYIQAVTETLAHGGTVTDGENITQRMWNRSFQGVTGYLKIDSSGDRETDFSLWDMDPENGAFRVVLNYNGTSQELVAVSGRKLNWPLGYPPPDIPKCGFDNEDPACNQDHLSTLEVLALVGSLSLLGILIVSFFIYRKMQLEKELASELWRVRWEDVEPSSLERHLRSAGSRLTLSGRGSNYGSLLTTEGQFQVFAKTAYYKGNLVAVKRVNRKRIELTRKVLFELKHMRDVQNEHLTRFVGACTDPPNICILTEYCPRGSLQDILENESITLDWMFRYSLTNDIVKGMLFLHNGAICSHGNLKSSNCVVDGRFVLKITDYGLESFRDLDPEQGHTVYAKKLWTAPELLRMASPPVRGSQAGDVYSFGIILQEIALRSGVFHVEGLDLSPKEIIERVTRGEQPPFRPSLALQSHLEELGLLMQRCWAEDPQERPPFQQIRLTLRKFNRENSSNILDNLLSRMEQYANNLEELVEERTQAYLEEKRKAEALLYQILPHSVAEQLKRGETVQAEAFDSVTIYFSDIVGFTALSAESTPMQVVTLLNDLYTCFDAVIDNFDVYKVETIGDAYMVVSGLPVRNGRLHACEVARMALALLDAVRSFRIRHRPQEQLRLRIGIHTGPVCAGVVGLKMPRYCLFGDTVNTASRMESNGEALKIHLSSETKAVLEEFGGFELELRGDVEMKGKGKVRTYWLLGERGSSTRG
Outline: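 cGMP-sensor HEK293/hNpr1 cells, 1500/well, plated overnight at 37C. 2% GloSensor reagent, 2 h RT. Compound (23 nL pin transfer) 30 min RT, baseline luminescence pre-read. 0.1 nM hNppA, 20 min RT, post-read.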

[6] = molecular target: Atrial natriuretic peptide receptor 2 (Homo sapiens) (UniProt P20594); assay: Natriuretic polypeptide receptor (hNpr2) antagonism - Pilot subtype selectivity assay (AID 1347050; calls by dose curve; further: potency means the concentration at half of the fitted maximal effect)
Sequence of Atrial natriuretic peptide receptor 2 (Homo sapiens) (P20594 whole entry, looked up): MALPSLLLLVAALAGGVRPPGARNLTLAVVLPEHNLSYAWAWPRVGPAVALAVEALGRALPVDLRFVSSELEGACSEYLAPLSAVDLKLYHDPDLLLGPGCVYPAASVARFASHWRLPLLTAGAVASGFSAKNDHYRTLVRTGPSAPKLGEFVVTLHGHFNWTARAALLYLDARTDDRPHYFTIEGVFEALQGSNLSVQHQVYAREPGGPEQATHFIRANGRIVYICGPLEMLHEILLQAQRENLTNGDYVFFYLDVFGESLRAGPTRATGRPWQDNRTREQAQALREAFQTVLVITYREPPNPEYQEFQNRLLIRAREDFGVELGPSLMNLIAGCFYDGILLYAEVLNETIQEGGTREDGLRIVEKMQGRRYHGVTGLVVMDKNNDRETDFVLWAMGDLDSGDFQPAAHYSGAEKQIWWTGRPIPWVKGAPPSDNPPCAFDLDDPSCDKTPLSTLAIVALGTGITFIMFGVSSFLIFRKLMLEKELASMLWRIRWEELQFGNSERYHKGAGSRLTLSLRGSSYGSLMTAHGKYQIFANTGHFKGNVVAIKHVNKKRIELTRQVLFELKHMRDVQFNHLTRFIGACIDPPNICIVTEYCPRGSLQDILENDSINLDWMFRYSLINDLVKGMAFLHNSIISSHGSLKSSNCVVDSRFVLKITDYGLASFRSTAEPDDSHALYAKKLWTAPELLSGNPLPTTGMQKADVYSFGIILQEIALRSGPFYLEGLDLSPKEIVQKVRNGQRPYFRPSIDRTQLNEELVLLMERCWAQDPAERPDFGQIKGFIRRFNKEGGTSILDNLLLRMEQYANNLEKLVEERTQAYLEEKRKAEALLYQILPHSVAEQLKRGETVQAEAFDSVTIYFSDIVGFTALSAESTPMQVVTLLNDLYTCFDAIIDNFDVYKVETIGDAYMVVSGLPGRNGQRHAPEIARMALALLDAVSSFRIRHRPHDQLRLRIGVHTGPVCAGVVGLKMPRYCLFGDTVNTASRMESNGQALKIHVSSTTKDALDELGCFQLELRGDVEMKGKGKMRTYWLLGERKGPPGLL
Outline: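 Luminescence from a genetically encoded cGMP luciferase biosensor in hNpr2-expressing HEK293 cells is read before and 20 min after adding 1 nM hNppC. Test compounds, in interplate 1:5 titrations, are added 30-50 min ahead of the agonist.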

[7] = NS1 protein of Zika virus - qHTS assay to identify small molecule inhibitors in human HEK 293 cells (AID 1347053); further: nearly all actives have a fitted effect of over 55% in size; further: potency means the concentration at half of the fitted maximal effect
Outline: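 Compound-treated (1 h pre-infection) HEK 293 cells infected with ZIKV MR766, MOI = 0.5; after 24 h at 37 C, NS1 read by TR-FRET; data normalized to uninfected and infected controls.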

[8] = molecular target: T1, Tyrosine-protein phosphatase non-receptor type substrate 1 (Homo sapiens) + Leukocyte surface antigen CD47 (Homo sapiens) (UniProt P78324+Q08722); assay: CD47-SIRPalpha protein protein interaction - LANCE assay qHTS validation (AID 1347057; active means well fitted curve in the direction sought with a large enough effect in the signal ratio, with a control signal flat, not every such curve was filed as active; the % refers to the signal ratio; further: series mostly up to about 38 µM)
T1 sequence (P78324 whole entry, looked up, the tested form may be a part): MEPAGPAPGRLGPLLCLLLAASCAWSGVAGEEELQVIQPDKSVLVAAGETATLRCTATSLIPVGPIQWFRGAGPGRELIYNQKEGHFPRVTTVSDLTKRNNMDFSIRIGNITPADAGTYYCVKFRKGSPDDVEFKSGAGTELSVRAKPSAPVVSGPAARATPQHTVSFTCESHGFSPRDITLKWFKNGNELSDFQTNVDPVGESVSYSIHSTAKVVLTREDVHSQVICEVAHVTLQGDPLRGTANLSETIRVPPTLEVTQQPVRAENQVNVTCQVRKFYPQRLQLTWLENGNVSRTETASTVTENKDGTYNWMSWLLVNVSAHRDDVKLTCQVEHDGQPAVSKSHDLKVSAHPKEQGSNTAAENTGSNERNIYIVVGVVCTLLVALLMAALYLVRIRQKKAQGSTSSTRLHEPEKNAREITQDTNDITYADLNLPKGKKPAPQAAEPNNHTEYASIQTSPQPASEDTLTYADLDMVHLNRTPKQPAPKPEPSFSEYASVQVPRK
T1 sequence (Q08722 whole entry, looked up, the tested form may be a part): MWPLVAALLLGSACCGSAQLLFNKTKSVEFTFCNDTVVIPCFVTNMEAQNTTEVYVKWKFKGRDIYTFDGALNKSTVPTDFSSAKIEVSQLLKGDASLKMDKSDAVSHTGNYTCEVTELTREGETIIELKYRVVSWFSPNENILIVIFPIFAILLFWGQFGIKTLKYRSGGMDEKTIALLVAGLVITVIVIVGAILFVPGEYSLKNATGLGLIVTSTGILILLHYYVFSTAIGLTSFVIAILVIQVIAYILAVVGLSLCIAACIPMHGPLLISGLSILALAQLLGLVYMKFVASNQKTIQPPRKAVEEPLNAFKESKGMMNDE
Outline: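 Inhibition of soluble CD47/SIRPalpha ectodomain association by titrated compounds, measured as 665/615 nm time-resolved FRET ratio after sequential 30 min room-temperature incubations.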

[9] = molecular target: T1, Tyrosine-protein phosphatase non-receptor type substrate 1 (Homo sapiens) + Leukocyte surface antigen CD47 (Homo sapiens); assay: CD47-SIRPalpha protein protein interaction - Alpha assay qHTS validation (AID 1347059);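 further: bead proximity luminescence from CD47 binding SIRPalpha after compound preincubation with SIRPalpha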
Outline: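 SIRPalpha-biotin 25 nM + cpd, 30 min RT, dark; add CD47-His 12.5 nM, 30 min; add Ni-NTA/SAV beads 10 ug/mL, 30 min; AlphaScreen. Buffer PBS pH 7.4 + 0.05% IGEPAL CA-630. Non-biotinylated SIRPalpha as control inhibitor.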

[10] = molecular target: Parathyroid hormone/parathyroid hormone-related peptide receptor (Homo sapiens) (UniProt Q03431); assay: qHTS for PTHR1 Agonists: Optimization Screen against the NCGC LOPAC library (AID 1347079);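 further: GloSensor cAMP luminescence in HEK-293 GP2 cells expressing human PTHR1 with IBMX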
Sequence of Parathyroid hormone/parathyroid hormone-related peptide receptor (Homo sapiens) (Q03431 whole entry, looked up): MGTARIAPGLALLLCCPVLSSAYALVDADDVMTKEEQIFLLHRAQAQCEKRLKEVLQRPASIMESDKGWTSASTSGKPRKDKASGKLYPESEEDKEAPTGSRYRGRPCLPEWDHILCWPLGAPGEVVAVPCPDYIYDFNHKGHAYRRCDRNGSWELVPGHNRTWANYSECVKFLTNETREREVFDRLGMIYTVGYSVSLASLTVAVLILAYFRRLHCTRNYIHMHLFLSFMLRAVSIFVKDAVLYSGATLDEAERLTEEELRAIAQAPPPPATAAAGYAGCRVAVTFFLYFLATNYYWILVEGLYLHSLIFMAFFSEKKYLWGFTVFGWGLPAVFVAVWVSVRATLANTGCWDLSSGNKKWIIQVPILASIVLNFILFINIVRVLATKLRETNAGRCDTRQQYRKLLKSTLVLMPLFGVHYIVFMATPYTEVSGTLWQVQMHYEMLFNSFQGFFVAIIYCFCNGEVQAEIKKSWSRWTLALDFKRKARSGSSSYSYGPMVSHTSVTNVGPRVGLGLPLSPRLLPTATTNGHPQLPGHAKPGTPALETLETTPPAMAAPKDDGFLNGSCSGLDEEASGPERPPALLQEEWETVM
Outline: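 HEK-293 GP2 cells, PTHR1 + GloSensor cAMP; 3000 cells/well, o/n. Luciferin + IBMX 0.5mM each (stock), 1 hr 37C. Cpd titration, 1 hr 37C. Lum after 15 min RT. Ctrl M-PTH(1-15) top 10uM.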

[11] = qHTS of pediatric cancer cell lines to identify multiple opportunities for drug repurposing: Primary screen for TC32 cells (AID 1347089); further: nearly all actives have a fitted effect of over 60% in size; further: potency means the concentration at half of the fitted maximal effect
Outline: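 In the primary qHTS, MIPE compounds were tested at 11 concentrations (0.78 nM to 46 µM) and NPC compounds at 8 (0.59 nM to 46 µM) on TC32 cells for 48 h. CellTiter-Glo luminescence gave viability.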

[12] = qHTS assay to identify small molecule inhibitors of chordoma cells - UCH-1 (AID 1259355); further: nearly all actives have a fitted effect of over 55% in size
Outline: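 Screening used approved and investigational drugs in 15-point titration against 800 seeded cells per well. A fixed combination of auranofin with camptothecin, doxorubicin, rubitecan and topotecan followed compound addition, and growth was scored by CellTiter-Glo after 48hr.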

[13] = qHTS assay to identify small molecule inhibitors of chordoma cells - UCH-2 (AID 1259356); further: series mostly up to about 46 µM
[14] = Identifying Small Molecule Inhibitors of Pancreatic Cancer Stem Cells (SN12C, Adherent) (AID 1259358);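 further: cell survival measured after 48 h of compound exposure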
Outline: (§1)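 Monolayer and spheroid cultures are compared. Spheroids form over 14 days in stem cell medium on hydrogel-coated low-attachment plates, then are exposed to compound for 48 h before CellTiter-Glo luminescence.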

[15] = Identifying Small Molecule Inhibitors of Pancreatic Cancer Stem Cells (A278, Adherent) (AID 1259361);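 further: viability read after 48 h compound exposure; nearly all actives have a fitted effect of over 35% in size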
Outline: as §1

[16] = Identifying Small Molecule Inhibitors of Pancreatic Cancer Stem Cells (A2780, Spheroid) (AID 1259357);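 further: compound exposure lasted 48 h before the ATP luminescence read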
Outline: (§2)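 Viability is scored by CellTiter-Glo luminescence 48 h after dosing, expressed as percent activity against vehicle and no-cell references. Spheroid formats rely on cells cultured 14 days in stem cell media beforehand.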

[17] = Identifying Small Molecule Inhibitors of Pancreatic Cancer Stem Cells (SN12C, Spheroid) (AID 1259360)
Outline: as §2

SMILES	outcome [1]	outcome [2]	Potency [3]	outcome [4]	outcome [5]	Potency [6]	Potency [7]	outcome [8]	outcome [9]	Potency [10]	Potency [11]	Potency [12]	outcome [13]	outcome [14]	IC50 (viability decrease) [15]	outcome [16]	outcome [17]
CN(C)CCCN1c2ccccc2CCc2ccccc21	inactive	inactive	9.2 µM (active)	inactive	inactive	16.5 µM (active)	inactive	inactive	inactive	inactive	inactive						
CN(C)CCOC(C)(c1ccccc1)c1ccccn1 (stereo not given)	inactive	inactive		inactive	inactive	inactive	inactive	inactive	inactive	inactive	inactive						
C#CCN(C)Cc1ccccc1		inactive	inactive	inactive	inactive	inactive	inactive	inactive	inactive	inactive	inactive	inactive	inactive				
CC(C)(C(=O)O)c1ccc(C(O)CCCN2CCC(C(O)(c3ccccc3)c3ccccc3)CC2)cc1 (stereo not given)	inactive	inactive	inactive				inactive			inactive	inactive						
NC(=O)c1ncn([C@@H]2O[C@H](CO)[C@@H](O)[C@H]2O)c1N		inactive	inactive				inactive				inactive	inactive	inactive	inactive	inactive		
CNCCC(Oc1ccc(C(F)(F)F)cc1)c1ccccc1 (stereo not given)	inactive	inactive					inactive			inactive	inactive		inactive				
CC(C)(C)[C@]1(O)CCN2C[C@H]3c4ccccc4CCc4cccc(c43)[C@@H]2C1	inactive	inactive		inactive	inactive	inactive	inactive	inactive	inactive	inactive							
CC(=O)O[C@@]12CO[C@@H]1C[C@H](O)[C@@]1(C)C(=O)[C@H](O)C3=C(C)[C@@H](OC(=O)[C@H](O)[C@@H](NC(=O)OC(C)(C)C)c4ccccc4)C[C@@](O)([C@@H](OC(=O)c4ccccc4)[C@H]21)C3(C)C		inactive	6.51 µM (active) and 4.11 µM (active)				inactive				2.6 nM (active)	inactive	inactive	inactive	inactive	inactive	inactive
CC(C)(C)c1onc(OCP(=O)(O)O)c1CC(N)C(=O)O (stereo not given)	inactive	inactive		inactive	inactive	inactive	inactive	inactive	inactive	inactive							
CN(C)CCCN1c2ccccc2Sc2ccc(Cl)cc21	inactive	inactive		inactive	inactive	14.7 µM (active)	7.08 µM (active)	inactive		inactive			inactive				
CC(CN1c2ccccc2Sc2ccccc21)N(C)C (stereo not given)	inactive	inactive			inactive	inactive	inactive	inactive	inactive	inactive	inactive		inactive				
CCN(CC)CCNC(=O)c1cc(Cl)c(N)cc1OC		inactive	inactive	inactive	inactive	inactive	inactive	inactive	inactive	inactive	inactive	inactive	inactive				
CC(=O)OCC(=O)[C@@]1(O)CC[C@H]2[C@@H]3CCC4=CC(=O)CC[C@]4(C)[C@H]3C(=O)C[C@@]21C	inactive	inactive		inactive	inactive	inactive	inactive	inactive	inactive	inactive	inactive						
NC(=O)c1ncn([C@@H]2O[C@H](CO)[C@@H](O)[C@H]2O)n1	inactive	inactive			inactive	inactive	inactive	inactive	inactive	inactive	inactive		inactive				
Nc1cc(=O)[nH]c(N)n1	inactive	inactive	inactive		inactive	inactive	inactive	inactive	inactive	inactive	inactive						
CCN(CC)CCOC(=O)C1(C2CCCCC2)CCCCC1	inactive	inactive	inactive	inactive	inactive	inactive	inactive	inactive	inactive	inactive	inactive						
CN(C)CC[C@@H](c1ccc(Cl)cc1)c1ccccn1	inactive	inactive	inactive		inactive		inactive			inactive	inactive						
